# Results published in PubChem BioAssay AID1851 (National Center for Advancing Translational Sciences (NCATS), 2009).
# Values joined by “and” are separate entries in the source; they are usually repeats but may differ in a detail not shown here. Equal entries are not always repeated. The whole screen tested about 16,000 compounds, of which about 2,600 (16%) were called active. Inconclusive results (about 20%) are left out. Calls follow the shape of the dose curve; as a rule, active = well fitted curve in the direction sought with a large enough effect; inconclusive = small, poorly fitted or top-dose-only effect, or effect the other way; inactive = no such curve, though single readings can be large or run the other way. A selection follows.
# Target: Cytochrome P450 2D6 (Homo sapiens) (UniProt P10635)
# Test: Cytochrome panel assay with activity outcomes
# Conditions: recombinant CYP, pro-luciferin dealkylation, luminescence, p450-cyp2d6; series mostly up to 57.1 µM; activity, negative = inhibition: at the top concentration
# % is scaled to controls: 0 for no effect and ±100 for the full control effect.
# Sequence of Cytochrome P450 2D6 (Homo sapiens) (P10635 whole entry, looked up): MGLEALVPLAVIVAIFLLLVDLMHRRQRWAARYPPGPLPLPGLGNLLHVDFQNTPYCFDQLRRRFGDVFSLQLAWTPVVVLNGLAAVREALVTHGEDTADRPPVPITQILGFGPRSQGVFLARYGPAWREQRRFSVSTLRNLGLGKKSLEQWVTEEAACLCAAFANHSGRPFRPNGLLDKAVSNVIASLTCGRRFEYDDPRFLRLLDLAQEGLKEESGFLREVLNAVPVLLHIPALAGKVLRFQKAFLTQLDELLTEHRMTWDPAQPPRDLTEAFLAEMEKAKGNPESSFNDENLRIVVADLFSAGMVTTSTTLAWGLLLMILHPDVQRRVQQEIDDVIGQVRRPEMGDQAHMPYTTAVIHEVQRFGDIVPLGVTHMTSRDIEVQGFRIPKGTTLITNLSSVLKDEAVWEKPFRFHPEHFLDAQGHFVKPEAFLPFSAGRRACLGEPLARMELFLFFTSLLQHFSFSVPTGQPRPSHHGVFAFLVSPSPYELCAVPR
Structure (SMILES),"activity, negative = inhibition",AC50
CCC/C=C(\CCC)C(NC(=O)OCC(C)C)c1ccc(C(=O)OC)cc1 (centres undefined),-9.01% (inactive),
COc1cccc(-c2cc(C(F)(F)F)nc(N3CCN(c4ccccc4)CC3)n2)c1,-13.2% (inactive),
COC(=O)[C@@H]1CC[C@H](C)[C@@H](c2ccc(C)cc2)N1C(=O)c1ccc(/C=N\OC[C@@H](O)COCc2ccco2)cc1,-0.0575% [at 11.4 µM] (inactive),
CC(=O)Nc1ccc(S(=O)(=O)c2ccc(N)cc2)cc1,-1.48% (inactive),
CCNc1ncc2nc(-c3ccccc3)c(=O)n(Cc3ccc(F)cc3)c2n1,-1.91% (inactive),
COc1ccc(S(=O)(=O)N2CCC(NC(=O)Nc3ccc(C)cc3)CC2)cc1,,inactive
Cl/C(=C\n1cncn1)c1ccc(Cl)cc1Cl,-3.83% (inactive),
N[C@H](C(=O)O)[C@H](O)C(=O)O,7.74% (inactive),
CSCC[C@@H]1NC(=O)C/C=C\[C@@H](C)COC(=O)[C@@H](C)COC1=O,16.4% [at 11.4 µM] (inactive),
COc1ccc(OC)c(CNC(=O)CCNC(=O)Cn2ccc3ccccc3c2=O)c1,1.01% (inactive),
O=C(c1cc(C(F)(F)F)cc(C(F)(F)F)c1)N1CCC[C@@]2(CCN(c3ccncc3)C2)C1,-8.86% (inactive),
Cc1ccc(C2/C(=C(/O)c3ccccc3)C(=O)C(=O)N2CCN2CCOCC2)o1 (centres undefined),-22.7% (inactive),
C=CCOc1cccc(CNn2cn[nH]c2=S)c1,3.23% (inactive),
C[C@@H](Cc1cccc(C(F)(F)F)c1)NCCOC(=O)c1ccccc1,,0.0158 µM (active)
COCc1nc2c([nH]1)c(=O)n(C)c(=O)n2CC(C)C,5.94% (inactive),
O=c1nc(-c2ccccc2)n(-c2ccccc2)c2ncccc12,4.64% (inactive),
O=C1C[C@@H](O)[C@@H](O)[C@H]2[C@@H]3C(=O)N(Cc4ccccc4)C(=O)[C@@H]3CC[C@H]12,-0.874% [at 11.4 µM] (inactive) and 9.9% [at 11.4 µM] (inactive),
Cc1ccc(-c2nc(-c3nccc4ccccc34)oc2-c2ccccc2)cc1,-9.6% [at 11.4 µM] (inactive),
O=C(c1ccccc1)N(Cc1ccco1)C1CCS(=O)(=O)C1 (centres undefined),0.77% (inactive),
CC(C)[C@@H]1NC(=O)[C@H](CCCCN)NC(=O)[C@H](Cc2c[nH]c3ccccc23)NC(=O)[C@H](Cc2ccc(O)cc2)NC(=O)[C@H](C)N(C)C(=O)[C@H](Cc2ccccc2)NC1=O,2.29% (inactive),
O=S(=O)(c1cccc(C(F)(F)F)c1)N1CCC(c2cc(-c3cccc4ccccc34)n[nH]2)CC1,-18.3% (inactive),
COC(=O)[C@@]1(Cc2ccc(OC)cc2)[C@@H]2[C@@H](CC(=O)[C@H]2CC(=O)C(=O)N2CCCC2)CN1C(=O)c1ccccc1,-5.43% (inactive),

Structure (SMILES),"activity, negative = inhibition",AC50
CCCCN1C(=O)C(NC(=O)CC(C)C)(C(F)(F)F)C2=C1CC(C)(C)CC2=O (centres undefined),-5.1% (inactive),
CN1C(=O)C(CC(N)=O)N(NC(=O)c2ccc(Cl)cc2)C1=S (centres undefined),6.45% (inactive),
O=c1n(CCCN2CCN(c3cccc(Cl)c3)CC2)nc2ccccn12,-11% (inactive),
Cc1ccc(C)c(NC(=O)c2ncn[nH]2)c1,8.78% (inactive),
CN1CCN(c2ncnc3ccc(-c4cccc(NS(C)(=O)=O)c4)cc23)CC1,3.66% (inactive),
C=CCN(CC=C)CC(O)Cn1c2ccccc2c2ccccc21 (centres undefined),,0.224 µM (active)
O=C(O)NCC1CCCCC1 (tested in a mixture with another compound),,3.98 µM (active)
c1csc(CNc2cc(-c3ccoc3)ncn2)c1,,15.8 µM (active)
O=C(Nc1cccn2ncnc12)c1ccc(Cl)cc1Cl,2.48% (inactive),
C=CC[C@@H]1C=C[C@H](O/N=C(\C)CCN2CCCCc3nc(C)c(C)cc32)[C@H](CO)O1,,3.98 µM (active)
CCOC(=O)c1c(-c2ccccc2)nc2ccccn12,-9.25% (inactive),
Cc1cccc(CNc2ncncc2-c2ccc(C(=O)N(C)C)cc2)c1,-9.23% (inactive),
Cc1cc(C)c2c(-n3cccc3)n[nH]c2n1,,25.1 µM (active)
OC(CN1CCCCC1)CN1CCCCC1,2.59% (inactive),
C=C(CC1([C@@H](NP(=O)(c2ccccc2)c2ccccc2)[C@H]2C[C@@H]2CCN(C(=O)OCC)S(=O)(=O)c2ccc(C)cc2)CC1)c1ccccc1,-3.76% (inactive),
Cc1cc(S(=O)(=O)NCCCN2CCOCC2)ccc1F,,12.6 µM (active)
O=C(C1CCN(S(=O)(=O)N2CCOCC2)CC1)N1CCN(Cc2ccccc2)CC1,-1.18% (inactive),
O=[N+]([O-])c1cc(/C=N/N2CCN(C3c4ccccc4-c4ccccc43)CC2)ccc1Cl,-0.998% (inactive),
O=C(O)Cn1c(-c2ccccc2)nc2ccccc21,-25.1% (inactive),
CC1=CC2=NC(=O)CC(C)(C(=O)N(CC(=O)NC(C)(C)C)Cc3cccs3)N2C=C1 (centres undefined),-6.53% (inactive),
CCOC(=O)c1c(C(C)(C)C)oc2ccc(O)cc12,,14.1 µM (active)
Cc1ccc2[nH]c(=O)c(NC(N)=S)nc2c1,-20.2% (inactive),

Structure (SMILES),"activity, negative = inhibition",AC50
COn1c(SCc2cccc(Cl)c2)nc2ccccc2c1=O,,0.891 µM (active)
C=CCc1cccc2cc(C(=O)N(CC)CC)c(=O)oc12,-3.73% (inactive),
Cn1cc(-c2nc3cnc(Oc4ccccc4)nc3n(C)c2=O)c2ccccc21,6.63% (inactive),
COc1ccc(NC(=O)COC(=O)c2c(-c3ccccc3)noc2C)cc1,-25.8% (inactive),
C/C(=N\NC(=O)c1ccc(Cl)cc1)c1ccc(Br)s1,-11.7% (inactive),
Cc1ccc(S(=O)(=O)N2CCN(C(=O)CN3CCN(C)CC3)C2)cc1,1.72% (inactive),
O=C(NCc1ccccc1)c1ccc(Cl)cc1[N+](=O)[O-],-27.1% (inactive),
Cn1nnnc1SCc1ccccc1[N+](=O)[O-],-7.73% (inactive),
COc1ccccc1CNc1ncncc1-c1cccc(C#N)c1,,15.8 µM (active)
COC(=O)C(NC(=O)c1ccc(Cl)cc1)(Nc1nc(C)cs1)C(F)(F)F (centres undefined),-25.8% (inactive),
CN=C(N)/N=C(\N)Nc1cc2ccccc2c2ccccc12,,1.58 µM (active)
COC(=O)C(NS(=O)(=O)c1ccc(NC(C)=O)cc1)C(C)C (centres undefined),-15% (inactive),
CN1CCCCC1=NCCCn1cnc2c1c(=O)n(C)c(=O)n2C,5.89% (inactive),
CCOC(=O)N1CCN(S(=O)(=O)c2ccc(C(=O)Nc3ccc(F)cc3F)cc2)CC1,-9.02% (inactive),
COc1ccc(C2N(c3ccccn3)C(=O)C3CCCN32)c(OC)c1 (centres undefined),4% (inactive),
COCCN(C(=O)C(C)C)c1nnc(-c2ccc(C)cc2)s1,20.1% (inactive),
O=C(c1ccco1)N1CCC2(CC1)CCN(C(c1ccccc1)c1ccccc1)CC2,,5.01 µM (active)
Cc1cccc(CN2CCN([C@@H](c3ccccc3)c3ccc(Cl)cc3)CC2)c1,,3.16 µM (active)
O=c1nc(-c2ccccc2)cn[nH]1,5.87% (inactive),
Fc1cccc(NC(=S)NCCCN2CCOCC2)c1,,7.94 µM (active)
